Assay results reported in PubChem BioAssay AID1159580 (chemical genetic matrix, 2015).
Values joined by “and” are separate entries in the source; they are usually repeats but may differ in a detail not shown here. Identical values can stand only once. About 2,000 (36%) of roughly 5,500 compounds were called active. Another 18% or so got no clear call; they are omitted. No stated cut-off is given here; in the data, active means normalized growth mostly below about 0.91 (no sharp cut-off); inconclusive means no clear call, values can overlap the other calls; inactive means mostly above about 0.92. Some of the results follow.

Assay: chemical genetic growth profiling, strain panel (AID 1159580);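 further: tested at 20 µM; growth read once vehicle control cultures reached saturation at 30 °C; 1 = growth at the plate median or of vehicle wells; lower values mean less growth of the strain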
Details: growth OD

Measured: normalized growth

CC(=O)[C@@]1(O)CCC2C3C=C(Cl)C4=CC(=O)[C@@H]5CC5[C@]4(C)C3CC[C@@]21C (some centres not stated)
inactive: S. cerevisiae deletion strains, locus YAL013W, strain DEP1, active compounds read low 1.02 | S. cerevisiae deletion strains, locus YBR021W, strain FUR4, active compounds read low 0.996 | S. cerevisiae deletion strains, locus YBR229C, strain ROT2, active compounds read low 1.01 | S. cerevisiae deletion strains, locus YCL029C, strain bik1, active compounds read low 1.02 | S. cerevisiae deletion strains, locus YDL035C, strain GPR1, active compounds read low 1 | S. cerevisiae deletion strains, locus YDL074C, strain BRE1, active compounds read low 0.991 | S. cerevisiae deletion strains, locus YDL101C, strain DUN1, active compounds read low 1.01 | S. cerevisiae deletion strains, locus YDL134C, strain PPH21, active compounds read low 1.01 | S. cerevisiae deletion strains, locus YDL185W, strain tfp1, active compounds read low 1.01 | S. cerevisiae deletion strains, locus YDL192W, strain arf1, active compounds read low 0.998 | S. cerevisiae deletion strains, locus YDR101C, strain arx1, active compounds read low 1.01 | S. cerevisiae deletion strains, locus YDR150W, strain NUM1, active compounds read low 1.02 | S. cerevisiae deletion strains, locus YDR162C, strain NBP2, active compounds read low 1 | S. cerevisiae deletion strains, locus YDR318W, strain mcm21, active compounds read low 1 | S. cerevisiae deletion strains, locus YDR388W, active compounds read low 1.01 | S. cerevisiae deletion strains, locus YDR502C, strain sam2, active compounds read low 1.01 | S. cerevisiae deletion strains, locus YEL061C, strain CIN8, active compounds read low 1.01 | S. cerevisiae deletion strains, locus YER110C, active compounds read low 1.02 | S. cerevisiae deletion strains, locus YER155C, strain BEM2, active compounds read low 0.998 | S. cerevisiae deletion strains, locus YER167W, strain BCK2, active compounds read low 0.988 | S. cerevisiae deletion strains, locus YGL078C, strain dbp3, active compounds read low 1 | S. cerevisiae deletion strains, locus YGL086W, strain mad1, active compounds read low 1.01 | S. cerevisiae deletion strains, locus YGL248W, strain PDE1, active compounds read low 1 | S. cerevisiae deletion strains, locus YGR078C, strain PAC10, active compounds read low 0.999 | S. cerevisiae deletion strains, locus YGR135W, strain pre9, active compounds read low 1.01 | S. cerevisiae deletion strains, locus YGR229C, strain SMI1, active compounds read low 1.01 | S. cerevisiae deletion strains, locus YGR252W, strain gcn5, active compounds read low 0.952 | S. cerevisiae deletion strains, locus YHR030C, strain SLT2, active compounds read low 1.01 and 1.03 | S. cerevisiae deletion strains, locus YHR079C, strain IRE1 (second series), active compounds read low 1.02 | S. cerevisiae deletion strains, locus YHR079C, strain IRE1, active compounds read low 1.05 | S. cerevisiae deletion strains, locus YHR094C, strain hxt1, active compounds read low 1.01 | S. cerevisiae deletion strains, locus YHR129C, strain ARP1, active compounds read low 1 | S. cerevisiae deletion strains, locus YHR200W, strain rpn10, active compounds read low 1.02 | S. cerevisiae deletion strains, locus YIL066C, strain RNR3, active compounds read low 1.01 | S. cerevisiae deletion strains, locus YIL073C, strain SPO22, active compounds read low 1.01 | S. cerevisiae deletion strains, locus YIL125W, strain kgd1, active compounds read low 1.01 | S. cerevisiae deletion strains, locus YIR030C, strain dcg1, active compounds read low 1.02 | S. cerevisiae deletion strains, locus YJL095W, strain BCK1, active compounds read low 1.02 and 1.03 | S. cerevisiae deletion strains, locus YJL134W, strain LCB3, active compounds read low 1.01 | S. cerevisiae deletion strains, locus YJL168C, strain set2, active compounds read low 1.01 | S. cerevisiae deletion strains, locus YJL187C, strain SWE1 (second series), active compounds read low 1.02 | S. cerevisiae deletion strains, locus YJR043C, strain POL32, active compounds read low 1 | S. cerevisiae deletion strains, locus YJR066W, strain TOR1, active compounds read low 0.95 | S. cerevisiae deletion strains, locus YJR075W, strain HOC1, active compounds read low 1.03 | S. cerevisiae deletion strains, locus YKL009W, strain mrt4, active compounds read low 0.999 | S. cerevisiae deletion strains, locus YKL068W, active compounds read low 1.01 | S. cerevisiae deletion strains, locus YKL085W, strain MDH1 (second series), active compounds read low 0.999 | S. cerevisiae deletion strains, locus YKL085W, strain MDH1, active compounds read low 0.999 | S. cerevisiae deletion strains, locus YKL190W, strain CNB1, active compounds read low 1.01 | S. cerevisiae deletion strains, locus YKR001C, strain vps1, active compounds read low 0.995 | S. cerevisiae deletion strains, locus YLR039C, strain RIC1, active compounds read low 0.984 | S. cerevisiae deletion strains, locus YLR058C, strain SHM2, active compounds read low 1.01 | S. cerevisiae deletion strains, locus YLR102C, strain apc9, active compounds read low 1.01 | S. cerevisiae deletion strains, locus YLR113W, strain HOG1, active compounds read low 0.974 | S. cerevisiae deletion strains, locus YLR262C, strain YPT6, active compounds read low 1 | S. cerevisiae deletion strains, locus YLR268W, strain sec22, active compounds read low 1.02 | S. cerevisiae deletion strains, locus YLR330W, strain CHS5, active compounds read low 1.01 | S. cerevisiae deletion strains, locus YLR342W, strain FKS1 (second series), active compounds read low 1.01 | S. cerevisiae deletion strains, locus YLR371W, strain rom2, active compounds read low 1.02 | S. cerevisiae deletion strains, locus YLR418C, strain cdc73, active compounds read low 0.993 | S. cerevisiae deletion strains, locus YML016C, strain PPZ1, active compounds read low 1.02 | S. cerevisiae deletion strains, locus YML032C, strain rad52, active compounds read low 1.02 | S. cerevisiae deletion strains, locus YML124C, strain tub3, active compounds read low 1.01 | S. cerevisiae deletion strains, locus YMR078C, strain ctf18, active compounds read low 1 | S. cerevisiae deletion strains, locus YMR223W, strain ubp8, active compounds read low 1.01 | S. cerevisiae deletion strains, locus YMR263W, strain SAP30, active compounds read low 1.02 | S. cerevisiae deletion strains, locus YMR307W, strain GAS1, active compounds read low 0.943 | S. cerevisiae deletion strains, locus YNL067W, strain RPL9B, active compounds read low 1.02 | S. cerevisiae deletion strains, locus YNL128W, strain TEP1, active compounds read low 1.03 | S. cerevisiae deletion strains, locus YNL153C, strain GIM3, active compounds read low 1.01 | S. cerevisiae deletion strains, locus YNL183C, strain NPR1, active compounds read low 0.958 | S. cerevisiae deletion strains, locus YNL233W, strain BNI4, active compounds read low 0.987 | S. cerevisiae deletion strains, locus YNL250W, strain rad50, active compounds read low 1.01 | S. cerevisiae deletion strains, locus YNL271C, strain bni1, active compounds read low 1.01 | S. cerevisiae deletion strains, locus YNL298W, strain CLA4, active compounds read low 1.01 | S. cerevisiae deletion strains, locus YNL307C, strain MCK1, active compounds read low 1 | S. cerevisiae deletion strains, locus YNL322C, strain KRE1, active compounds read low 1.01 | S. cerevisiae deletion strains, locus YNR052C, strain pop2, active compounds read low 1.01 | S. cerevisiae deletion strains, locus YOL006C, strain TOP1, active compounds read low 1.02 | S. cerevisiae deletion strains, locus YOL012C, strain htz1 1.53 | S. cerevisiae deletion strains, locus YOL147C, strain pex11, active compounds read low 1 | S. cerevisiae deletion strains, locus YOR061W, strain CKA2, active compounds read low 1.01 | S. cerevisiae deletion strains, locus YOR069W, strain VPS5, active compounds read low 1.01 | S. cerevisiae deletion strains, locus YOR136W, strain idh2, active compounds read low 1 | S. cerevisiae deletion strains, locus YOR144C, strain elg1, active compounds read low 1 | S. cerevisiae deletion strains, locus YOR184W, strain ser1, active compounds read low 1 | S. cerevisiae deletion strains, locus YOR231W, strain MKK1, active compounds read low 1.01 | S. cerevisiae deletion strains, locus YOR316C, strain cot1, active compounds read low 1.01 | S. cerevisiae deletion strains, locus YPL055C, strain LGE1, active compounds read low 1.01 | S. cerevisiae deletion strains, locus YPL241C, strain CIN2, active compounds read low 1.01 | S. cerevisiae deletion strains, locus YPL256C, strain CLN2, active compounds read low 1.04 | S. cerevisiae deletion strains, locus YPR119W, strain clb2, active compounds read low 1 | S. cerevisiae deletion strains, locus YPR141C, strain kar3, active compounds read low 0.998 | S. cerevisiae deletion strains, locus YPR163C, strain tif3, active compounds read low 1.01 | S. cerevisiae deletion strains, locus YPR167C, strain met16, active compounds read low 1.01 | S. cerevisiae deletion strains, strain wtn01, active compounds read low 1.02 | S. cerevisiae strains, strain wild type, active compounds read low 1
